Results published in PubChem BioAssay (EPA / NIEHS).
Active and inactive are the calls of the source. Rule for the calls: active = hit-call score of the fitted dose curve at least 0.9, where 1 is the maximum; inactive = score below 0.9.

Tests used:
[1] = ATG_DR4_LXR_CIS: Attagene CIS-FACTORIAL HepG2 Assay for human Liver X Receptor (LXR), DR4 submotif (AID 2282929); details: HepG2 Attagene DR4 cis-reporter, mRNA transcription; AC50: actives raise or lower the signal unless noted; outcome: actives raise or lower the signal unless noted
Outline: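 Cells were transfected with multiple reporter transcription units, exposed to chemicals for 24 hours, then lysed for RNA. Reporter mRNA induction was measured by RT-PCR with capillary electrophoresis detection and fitted in both directions relative to DMSO.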

[2] = target: Aryl hydrocarbon receptor (Homo sapiens) (UniProt P35869); assay: ATG_Ahr_CIS: Attagene CIS-FACTORIAL HepG2 Assay for human Aryl Hydrocarbon Receptor (Ahr) (AID 2282930); details: HepG2 AhR cis-factorial reporter transcription; actives raise or lower the signal
Chain of Aryl hydrocarbon receptor (Homo sapiens) (P35869 whole entry, looked up): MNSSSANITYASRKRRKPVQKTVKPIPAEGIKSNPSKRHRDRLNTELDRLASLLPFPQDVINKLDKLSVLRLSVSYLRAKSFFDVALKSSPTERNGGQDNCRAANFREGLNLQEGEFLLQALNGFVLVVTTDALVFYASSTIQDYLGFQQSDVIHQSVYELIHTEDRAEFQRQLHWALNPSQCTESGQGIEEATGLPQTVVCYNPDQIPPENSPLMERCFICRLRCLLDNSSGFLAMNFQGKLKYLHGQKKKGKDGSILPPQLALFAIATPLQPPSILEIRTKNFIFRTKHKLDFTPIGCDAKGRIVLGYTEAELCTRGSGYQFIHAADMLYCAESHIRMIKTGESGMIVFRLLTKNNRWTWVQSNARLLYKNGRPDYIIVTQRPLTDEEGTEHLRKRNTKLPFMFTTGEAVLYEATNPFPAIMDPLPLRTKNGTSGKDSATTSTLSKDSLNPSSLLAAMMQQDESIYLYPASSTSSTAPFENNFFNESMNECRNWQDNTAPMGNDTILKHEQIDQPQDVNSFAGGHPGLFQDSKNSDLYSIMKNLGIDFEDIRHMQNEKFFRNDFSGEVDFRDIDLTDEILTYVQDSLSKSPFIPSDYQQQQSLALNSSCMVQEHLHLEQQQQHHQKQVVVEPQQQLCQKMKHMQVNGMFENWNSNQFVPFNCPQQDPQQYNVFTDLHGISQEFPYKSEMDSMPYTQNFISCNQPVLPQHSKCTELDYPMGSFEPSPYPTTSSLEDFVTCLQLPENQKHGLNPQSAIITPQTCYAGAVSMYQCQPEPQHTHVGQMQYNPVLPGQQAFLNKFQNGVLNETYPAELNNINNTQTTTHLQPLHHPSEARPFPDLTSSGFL
Outline: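 Transient MRTU transfection of HepG2 → 24 h compound exposure → total RNA, oligo(dT) RT → PCR, 6-FAM extension, HpaI cut → CE fluorescence. DMSO = baseline; bidirectional curve fit.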

[3] = ATG_AP_1_CIS: Attagene CIS-FACTORIAL HepG2 Assay for human Activator Protein 1 (AP-1) (AID 2282931); details: HepG2 Attagene cis-factorial AP-1 reporter mRNA; actives raise or lower the signal
Outline: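 Endogenous transcription-factor activity in human HepG2 liver cells is read through a cis-promoter reporter transcript, sampled 24 h after dosing. Detection uses RT-PCR with capillary electrophoresis; values come from bidirectional fitting relative to DMSO.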

[4] = ATG_AP_2_CIS: Attagene CIS-FACTORIAL HepG2 Assay for human Activator Protein 2 (AP-2) (AID 2282932); details: HepG2 AP-2 cis-reporter, Attagene transcription factor profiling; AC50: actives raise or lower the signal unless noted; outcome: actives raise or lower the signal unless noted
Outline: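 Step one: transient transfection of HepG2 with reporter transcription units. Step two: 24 h chemical exposure. Step three: RNA extraction, RT-PCR, labelled fragment analysis by capillary electrophoresis; DMSO serves as baseline.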

[5] = ATG_BRE_CIS: Attagene CIS-FACTORIAL HepG2 Assay for human Bone Morphogenetic Protein (BMP) Response Element (BRE) (AID 2282933); details: HepG2 BMP response element reporter, Attagene transcription factor profiling; actives raise or lower the signal
Outline: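 Endogenous transcription factor activity read in transiently transfected HepG2 cells after 24 h chemical exposure. Bidirectional curve fitting against DMSO; readout is reporter transcript level by RT-PCR with capillary electrophoresis of labelled products.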

[6] = target: Transcription factor E2F1 (Homo sapiens) (UniProt Q01094); assay: ATG_E2F_CIS: Attagene CIS-FACTORIAL HepG2 Assay for human E2F Transcription Factor 1 (AID 2282935); details: HepG2 Attagene cis-reporter, E2F reporter RNA transcripts; actives raise or lower the signal
Chain of Transcription factor E2F1 (Homo sapiens) (Q01094 whole entry, looked up): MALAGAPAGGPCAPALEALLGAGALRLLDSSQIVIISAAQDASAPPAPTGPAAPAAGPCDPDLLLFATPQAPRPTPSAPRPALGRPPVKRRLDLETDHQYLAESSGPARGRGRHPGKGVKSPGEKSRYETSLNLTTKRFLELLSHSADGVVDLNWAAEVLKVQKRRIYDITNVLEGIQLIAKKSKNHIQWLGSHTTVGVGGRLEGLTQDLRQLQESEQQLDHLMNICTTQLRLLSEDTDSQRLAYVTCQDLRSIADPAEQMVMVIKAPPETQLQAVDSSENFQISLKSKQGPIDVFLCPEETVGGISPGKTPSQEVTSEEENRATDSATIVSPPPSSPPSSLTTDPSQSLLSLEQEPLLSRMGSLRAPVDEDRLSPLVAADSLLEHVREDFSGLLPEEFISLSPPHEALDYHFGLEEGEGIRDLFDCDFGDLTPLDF
Outline: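 Total RNA from 24 h-treated, reporter-transfected HepG2 cells undergoes DNase I treatment, oligo(dT) reverse transcription, PCR and 6-FAM primer extension before capillary electrophoresis.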

[7] = ATG_E_Box_CIS: Attagene CIS-FACTORIAL HepG2 Assay for human Enhancer Box (E-box) (AID 2282936); details: HepG2 E-box cis-reporter transcription, actives raise or lower the signal
Outline: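 DMSO served as negative control and baseline for bidirectional fitting. Human hepatoma HepG2 cells, transiently transfected with cis-reporter constructs, were dosed 24 h; reporter mRNA read by RT-PCR and capillary electrophoresis.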

[8] = ATG_M_61_CIS: Attagene CIS-FACTORIAL HepG2 Assay for M61 Transcription Factor (Internal Marker) (AID 2282937); details: HepG2 Attagene CIS-FACTORIAL M61 internal marker reporter; actives raise or lower the signal
Outline: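 Cells were transfected with reporter units under cis-regulatory promoters, treated with chemicals for 24 h, then lysed for RNA. Reporter transcripts were quantified by RT-PCR and capillary electrophoresis, and activity was fitted bidirectionally against DMSO.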

[9] = ATG_EGR_CIS: Attagene CIS-FACTORIAL HepG2 Assay for human Early Growth Response 1 (EGR1) (AID 2282938); details: HepG2 Attagene CIS-FACTORIAL EGR reporter mRNA; actives raise or lower the signal
Outline: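 Endogenous TF activity in HepG2 liver cells was gauged through cis-promoter reporter constructs transiently transfected. After 24 h dosing, reporter mRNA was quantified by RT-PCR and capillary electrophoresis, and curves fitted in both directions versus DMSO.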

[10] = ATG_M_19_CIS: Attagene CIS-FACTORIAL HepG2 Assay for M19 Transcription Factor (Internal Marker) (AID 2282939); details: HepG2 Attagene CIS-FACTORIAL M19 internal marker reporter; actives raise or lower the signal
Outline: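 Internal marker readout, fitted in both directions against DMSO, from HepG2 cells carrying transfected cis-element reporter constructs; RT-PCR and capillary electrophoresis of reporter mRNA after 24 h exposure.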

[11] = ATG_Ets_CIS: Attagene CIS-FACTORIAL HepG2 Assay for human Erythroblast Transformation Specific (ETS) (AID 2282941); details: HepG2 ETS cis-reporter transcription; AC50: actives raise or lower the signal unless noted; outcome: actives raise or lower the signal unless noted
Outline: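 Human HepG2 hepatoma cells were transiently transfected with promoter-driven reporter constructs and treated for 24 hours. Reporter transcripts were quantified by RT-PCR with fluorescent primer extension; bidirectional curve fitting used DMSO as reference.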

[12] = target: Hepatocyte nuclear factor 3-beta (Homo sapiens) (UniProt Q9Y261); assay: ATG_FoxA2_CIS: Attagene CIS-FACTORIAL HepG2 Assay for human Forkhead box A2 (FOXA2) (AID 2282942); details: HepG2 cis-reporter transcription factor activity, 24 h; actives raise or lower the signal
Chain of Hepatocyte nuclear factor 3-beta (Homo sapiens) (Q9Y261 whole entry, looked up): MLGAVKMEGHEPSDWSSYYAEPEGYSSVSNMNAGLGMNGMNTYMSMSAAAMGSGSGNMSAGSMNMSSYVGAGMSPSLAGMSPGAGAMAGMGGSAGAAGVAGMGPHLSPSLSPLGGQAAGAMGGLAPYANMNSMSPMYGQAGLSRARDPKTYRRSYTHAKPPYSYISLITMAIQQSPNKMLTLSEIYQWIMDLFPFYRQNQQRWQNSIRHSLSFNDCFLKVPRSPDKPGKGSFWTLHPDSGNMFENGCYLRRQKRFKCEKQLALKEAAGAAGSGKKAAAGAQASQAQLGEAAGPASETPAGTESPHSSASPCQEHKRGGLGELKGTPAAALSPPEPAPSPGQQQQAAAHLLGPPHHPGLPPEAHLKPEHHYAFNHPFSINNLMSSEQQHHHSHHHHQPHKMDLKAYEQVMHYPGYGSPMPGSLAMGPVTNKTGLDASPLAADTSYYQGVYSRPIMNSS
Outline: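 Endogenous transcription factor activity was read in HepG2 cells carrying transiently transfected cis-promoter reporter units. After 24 h dosing, reporter mRNA was quantified by RT-PCR and capillary electrophoresis, and values fitted bidirectionally versus DMSO.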

[13] = ATG_FoxO_CIS: Attagene CIS-FACTORIAL HepG2 Assay for human Forkhead box O (FoxO) (AID 2282943); details: HepG2 Attagene cis-reporter, FoxO element, mRNA; actives raise or lower the signal
Outline: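 HepG2, transient MRTU transfection (cis element, endogenous TFs). Dose 24 h. TriZol RNA → oligo(dT) RT → PCR → 6-FAM primer extension → HpaI cut → CE. Gain/loss vs DMSO.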

[14] = ATG_GATA_CIS: Attagene CIS-FACTORIAL HepG2 Assay for human GATA Binding Protein (AID 2282944); details: HepG2 GATA cis-element reporter, Attagene multiplex mRNA; actives raise or lower the signal
Outline: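 Reporter transcripts from a GATA cis-regulated unit, among multiplexed reporters in transfected HepG2 cells, were measured by RT-PCR with capillary electrophoresis after 24 h dosing. Induction or loss scored relative to DMSO.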

[15] = ATG_GLI_CIS: Attagene CIS-FACTORIAL HepG2 Assay for human Zinc Finger Protein GLI1 (AID 2282945); details: HepG2, Attagene cis-factorial reporter mRNA, GLI element; actives raise or lower the signal
Outline: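 Bidirectional curve fits relative to DMSO, using reporter mRNA levels from RT-PCR plus capillary electrophoresis. Cells were HepG2 transiently carrying cis-regulated reporter constructs, harvested 24 h after dosing.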

[16] = ATG_ISRE_CIS: Attagene CIS-FACTORIAL HepG2 Assay for human Interferon Regulatory Factor 1 (IRF1) binding to an Interferon-Stimulated Response Element (ISRE) (AID 2282948); details: HepG2 ISRE cis-reporter (Attagene), mRNA transcription readout; actives raise or lower the signal
Outline: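 Cell-based cis-reporter assay; HepG2; 24 h exposure; reporter mRNA by RT-PCR plus capillary electrophoresis fluorescence; activity in either direction scored relative to DMSO.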

[17] = target: Retinoic acid receptor alpha (Homo sapiens) (UniProt P10276); assay: ATG_DR5_RAR_CIS: Attagene CIS-FACTORIAL HepG2 Assay for human Retinoic Acid Receptor Alpha (RARE), DR5 submotif (AID 2282934); details: HepG2 Attagene cis-factorial RARE DR5 reporter, mRNA; actives raise or lower the signal;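 for AC50: reporter responds to endogenous RAR alpha beta and gamma in HepG2 not RARA alone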
Chain of Retinoic acid receptor alpha (Homo sapiens) (P10276 whole entry, looked up): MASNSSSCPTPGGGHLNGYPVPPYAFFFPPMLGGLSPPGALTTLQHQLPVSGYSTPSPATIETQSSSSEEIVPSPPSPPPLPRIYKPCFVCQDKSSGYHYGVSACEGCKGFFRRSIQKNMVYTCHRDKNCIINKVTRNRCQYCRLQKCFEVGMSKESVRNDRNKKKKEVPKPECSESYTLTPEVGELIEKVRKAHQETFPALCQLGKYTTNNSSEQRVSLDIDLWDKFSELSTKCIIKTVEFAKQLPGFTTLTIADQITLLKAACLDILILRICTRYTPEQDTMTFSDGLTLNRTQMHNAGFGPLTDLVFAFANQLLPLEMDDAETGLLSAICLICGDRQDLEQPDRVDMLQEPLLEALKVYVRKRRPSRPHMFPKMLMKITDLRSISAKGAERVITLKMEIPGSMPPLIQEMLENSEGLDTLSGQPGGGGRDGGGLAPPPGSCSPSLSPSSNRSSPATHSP
Outline: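 Transient MRTU transfection of HepG2; 24 h compound treatment; TriZol RNA, oligo(dT) RT, PCR, FAM labelling, capillary electrophoresis. Bidirectional fit vs DMSO. Endogenous TF activity at DR5 RARE.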

[18] = ATG_ERE_CIS: Attagene CIS-FACTORIAL HepG2 Assay for Estrogen Response Element (ERE) (AID 2282940); details: HepG2 ERE cis-reporter, Attagene RNA transcript; actives raise or lower the signal
Outline: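 After 24 h compound treatment, RNA from transfected HepG2 cells was reverse-transcribed, reporter cDNA PCR-amplified, FAM-labelled, HpaI-cut and resolved by capillary electrophoresis. ERE-driven cis reporter transcripts reflect endogenous factors; gain or loss scored against DMSO.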

[19] = ATG_GRE_CIS: Attagene CIS-FACTORIAL HepG2 Assay for human Glucocorticoid Response Elements (GRE) (AID 2282947); details: HepG2 GRE cis-reporter, Attagene multiplex mRNA; AC50: actives raise or lower the signal unless noted; outcome: actives raise or lower the signal unless noted
Outline: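 Assay uses human hepatoma HepG2 cells transfected with cis-promoter reporter units, exposed 24 h. mRNA from reporters detected by RT-PCR plus capillary electrophoresis; DMSO serves as negative control and baseline.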

[20] = target: Bile acid receptor (Homo sapiens) (UniProt Q96RI1); assay: ATG_IR1_CIS: Attagene CIS-FACTORIAL HepG2 Assay for human Nuclear Receptor Subfamily 1 Group H Member 4 (NR1H4), IR1 submotif (AID 2282946); details: IR1 reporter transcription, actives raise or lower the signal
Chain of Bile acid receptor (Homo sapiens) (Q96RI1 whole entry, looked up, the tested form may be a part): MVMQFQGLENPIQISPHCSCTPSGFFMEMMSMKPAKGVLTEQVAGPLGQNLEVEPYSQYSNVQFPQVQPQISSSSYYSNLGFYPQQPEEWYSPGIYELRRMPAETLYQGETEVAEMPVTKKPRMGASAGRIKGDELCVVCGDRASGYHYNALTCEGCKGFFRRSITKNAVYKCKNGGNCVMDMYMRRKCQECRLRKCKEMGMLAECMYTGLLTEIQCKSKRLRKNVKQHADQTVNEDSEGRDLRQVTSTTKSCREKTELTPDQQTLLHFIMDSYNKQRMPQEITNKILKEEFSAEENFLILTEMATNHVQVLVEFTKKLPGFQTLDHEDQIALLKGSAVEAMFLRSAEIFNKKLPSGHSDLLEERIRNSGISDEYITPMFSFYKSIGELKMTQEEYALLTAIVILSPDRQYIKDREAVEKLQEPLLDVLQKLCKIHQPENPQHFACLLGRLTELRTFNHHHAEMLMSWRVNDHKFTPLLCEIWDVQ
Outline: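 Cells (human HepG2) carry transiently transfected cis-promoter reporter transcription units. Compounds are incubated 24 h, total RNA is reverse-transcribed and amplified, and labelled fragments are resolved by capillary electrophoresis. Curves use DMSO as baseline.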

Measured: AC50

CNNCc1ccc(C(=O)NC(C)C)cc1
inactive: [1] | [2] | [3] | [4] | [5] | [6] | [7] | [8] | [9] | [10] | [11] | [12] | [13] | [14] | [15] | [16]

CCC(=O)O
inactive: [1] | [2] | [3] | [4] | [5] | [17] | [7] | [8] | [9] | [10] | [18] | [11] | [12] | [13] | [14] | [15] | [19] | [16]

CC(C)(C)c1ccc(CCC=O)cc1
active: [17] 72.3 µM | [18] 144 µM
inactive: [1] | [2] | [3] | [4] | [6] | [7] | [8] | [9] | [10] | [11] | [12] | [13] | [14] | [15] | [20] | [19] | [16]

COc1ccc(C#N)cc1
inactive: [1] | [2] | [3] | [5] | [17] | [6] | [7] | [8] | [9] | [10] | [18] | [11] | [13] | [14] | [15] | [20] | [16]

Nc1ccn([C@@H]2O[C@H](CO)[C@@H](O)C2O)c(=O)n1 (stereo partly drawn)
inactive: [1] | [2] | [3] | [17] | [6] | [7] | [8] | [9] | [10] | [18] | [11] | [12] | [13] | [14] | [15] | [20] | [19] | [16]

c1ccc(CNc2ncnc3c2ncn3C2CCCCO2)cc1 (stereo not drawn)
inactive: [1] | [3] | [4] | [5] | [17] | [6] | [7] | [8] | [9] | [10] | [18] | [11] | [12] | [13] | [14] | [15] | [20] | [19] | [16]

Cc1cccc2c1ccc1ccccc12
inactive: [1] | [2] | [3] | [17] | [7] | [8] | [9] | [10] | [11] | [12] | [13] | [14] | [15] | [20] | [16]
active: [18] 10.2 µM

CCCCCCCCC(C)=O
inactive: [1] | [2] | [3] | [5] | [17] | [6] | [7] | [8] | [9] | [10] | [18] | [11] | [13] | [14] | [15] | [20] | [19] | [16]

Cc1ccc(C(=O)c2ccccc2)cc1
active: [18] 27.2 µM
inactive: [1] | [3] | [4] | [5] | [17] | [6] | [7] | [8] | [9] | [10] | [11] | [12] | [13] | [14] | [15] | [20] | [16]

O=P(O)(O)CCC(F)(F)C(F)(F)C(F)(F)C(F)(F)C(F)(F)C(F)(F)C(F)(F)C(F)(F)F
inactive: [1] | [2] | [3] | [17] | [7] | [8] | [9] | [10] | [18] | [11] | [12] | [13] | [14] | [15] | [20] | [19] | [16]

CCCCC(CC)C(=O)OCCOCCOCCOCCOC(=O)C(CC)CCCC (stereo not drawn)
inactive: [1] | [2] | [3] | [5] | [17] | [6] | [7] | [8] | [9] | [10] | [18] | [11] | [12] | [13] | [15] | [20] | [16]
